Test results as given in PubChem BioAssay AID2315 (National Center for Advancing Translational Sciences (NCATS), 2010).
About 27,000 (9.3%) of roughly 290,000 compounds were called active. Cut-off read from the data, not from the text of the source: active = inhibition mostly above about 28% (no sharp cut-off); inactive = mostly below about 43%. This excerpt belongs to a sample that is enriched for actives.

Assay: A qHTS for Small Molecule Inhibitors of Shiga Toxin; note: 0% is about no effect
Settings: Vero cells, Shiga toxin protein synthesis inhibition reporter; at 38.7 µM, active compounds read high
In the case of O=C(Nc1ccc(NC(=O)c2cccs2)cc1)c1ccc2ccccc2c1, the inhibition is reported as 24.5% (inactive).
For Cc1ccccc1OCC(=O)N(Cc1cccc(F)c1)C1CCS(=O)(=O)C1 (stereo not given), the inhibition was 10.7% (inactive).
With Cc1ccc(NC(=O)CN(C)C(=O)c2ccc(Br)o2)cc1 the inhibition was 24.8% (inactive).
With CN(C(=O)CC1C(=O)NCCN1Cc1ccc2ccccc2c1)C1CCOCC1 (stereo not given) the inhibition was -0.828% (inactive).
For CNc1[nH]ncc1[N+](=O)[O-], the inhibition was 120% (active).
With Cc1ccc(O)c(NC(=O)c2cc(-c3ccco3)on2)c1 the inhibition was 81.4% (active).
For COc1ccc(NS(=O)(=O)c2ccc(NC(C)=O)cc2)cc1OC, the inhibition was -6.59% (inactive).
In the case of Cc1cccc(N(C(=O)Cn2nnc(-c3ccc(C)o3)n2)C(C(=O)NC2CCCC2)c2ccncc2)c1 (stereo not given), the inhibition is reported as -3.72% (inactive).
In the case of COc1ccc(S(=O)(=O)N2CCC(C(=O)NCc3ccco3)CC2)cc1C, the inhibition is reported as -3.78% (inactive).
For CC1Sc2ccc(S(=O)(=O)CCC(=O)NCc3ccccc3Cl)cc2NC1=O (stereo not given), the inhibition was 11.4% (inactive).
With CCc1ccc(NC(=O)CC2C(=O)NCCN2C(=S)Nc2ccccc2)cc1 (stereo not given) the inhibition was 1.19% (inactive).
In the case of O=C1C(=O)N(CCN2CCOCC2)C(c2cccc(Cl)c2)/C1=C(/O)c1ccc2c(c1)OCO2 (stereo not given), the inhibition is reported as -5.97% (inactive).
In the case of O=C(N/C(=C\c1ccc([N+](=O)[O-])cc1)C(=O)N1CCOCC1)c1cccc(Br)c1, the inhibition is reported as -35.2% (inactive).
For CN(C)C(=O)Cn1c(=O)n(S(=O)(=O)c2ccccc2)c2ccccc21, the inhibition was -3.04% (inactive).
In the case of O=C(NCc1ccccc1)C(c1ccco1)N(C(=O)c1csnn1)c1ccccc1F (stereo not given), the inhibition is reported as -4.22% (inactive).
For Cc1ccnc(NC(=O)c2ccco2)n1, the inhibition was 24.9% (inactive).
In the case of CCc1cccc(NC(=S)N(CCN(C)C)C2CCN(C(C)C)CC2)c1, the inhibition is reported as -1.09% (inactive).
For CN(CCc1ccccn1)C1CCCN(S(=O)(=O)c2ccccc2Cl)C1 (stereo not given), the inhibition was -6.64% (inactive).
For Cc1ccc(C(=O)NCC(=O)OCc2nnc(-c3ccccc3)o2)cc1, the inhibition was 9.19% (inactive).
For COc1ccc(COC(=O)c2ccc(Cl)c(S(=O)(=O)N3CCOCC3)c2)cc1F, the inhibition was -8.8% (inactive).
With CC(=O)Oc1cccc(N2C(=O)CC(Nc3ccc(N4CCOCC4)cc3)C2=O)c1 (stereo not given) the inhibition was 58.2% (active).
With Cc1cccc(C(=O)NC(=S)N(C)C2CCCCC2)c1 the inhibition was 117% (active).
For COc1cccc(CNC(=O)c2nnn(CC(=O)Nc3cc(C)ccc3C)c2N)c1, the inhibition was -3.78% (inactive).
In the case of CCOC(=O)C1(CCOC)CCN(Cc2ccc(C(=O)OC)cc2)CC1, the inhibition is reported as 74.5% (active).
In the case of O=C(NCc1ccncc1)C1CCN(C(=O)c2cccc(Cl)c2)CC1, the inhibition is reported as 4.24% (inactive).
